Some test systems named below: EPHA4; EPHA5; EPHA6; EPHA7; EPHA8; EPHB1; EPHB2; EPHB3; EPHB4; EPHB6; ERBB2; ERBB3; ERBB4; ERN1.
What all share (details): concentration: 1 μM, replicates: in singlicate; n = 1
In a further assay the test system is T1, ERK1.
T1 construct: gene MAPK3

The next assay relates to T2, ERK2.
T2 construct: gene MAPK1

In another assay the test system is T3, ERK3.
T3 construct: gene MAPK6

A further assay relates to T4, ERK4.
T4 construct: gene MAPK4

A further assay relates to T5, ERK5.
T5 construct: gene MAPK7

Another assay relates to T6, ERK8.
T6 construct: gene MAPK15
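Also: KINOMEscan kinase panel screen.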

Regarding `Cc1nnc(-c2ccc3occ(-c4ccc(S(C)=O)cc4)c3c2)[nH]1` (centres unmarked), the “%Inh” value in the assay with EPHA4 came to 24%; with EPHA5, 10%; with EPHA6 it was 34%; with EPHA7 it was 7%; with EPHA8, 6%; in the assay on EPHB1, 0%. For the same compound, the “%Inh” value with EPHB2 is given as 16%; in the assay on EPHB3, 17%; in the assay with EPHB4 it was 16%; with EPHB6, 13%; with ERBB2 it was 16%; in the assay on ERBB3, 6%. Further, the “%Inh” value was determined as 5% with ERBB4; 0% in the assay on ERK1; 8% in the assay on ERK2; 13% in the assay on ERK3; 0% in the assay on ERK4; 0% with ERK5. In addition, the “%Inh” value is on record as 0% in the assay with ERK8 and 35% in the assay with ERN1.

In the case of `O=C(O)COc1ncnc2cc(-c3ccc4[nH]ncc4c3)sc12`, the “%Inh” value was 0% in the assay on EPHA4; 42% in the assay with EPHA5; 4% with EPHA6; 0% in the assay with EPHA7; 0% in the assay on EPHA8; 0% in the assay with EPHB1. Moreover, the “%Inh” value in the assay with EPHB2 amounted to 0%; in the assay with EPHB3, 0%; in the assay on EPHB4, 7%; with EPHB6, 47%; in the assay on ERBB2, 0%; in the assay on ERBB3, 0%. For the same compound, the “%Inh” value was determined as 15% in the assay with ERBB4; 0% with ERK1; 24% in the assay with ERK2; 0% with ERK3; 0% with ERK4; 1% in the assay with ERK5. Besides, the entries for the “%Inh” value in the assay with ERK8 and in the assay on ERN1 were 3% and 15%, respectively.

As for `Cc1cc(-c2ccc3c(c2)CC[C@@H](N[C@@H](C)c2ccccc2)C3)cnc1N.Cl` [GW412617], the “%Inh” value worked out at 13% with EPHA4; 1% in the assay with EPHA5; 10% in the assay with EPHA6; 0% in the assay on EPHA7; 8% with EPHA8; 9% in the assay on EPHB1. In addition, the “%Inh” value worked out at 0% with EPHB2; 9% in the assay on EPHB3; 11% with EPHB4; 48% with EPHB6; 0% in the assay with ERBB2; 0% in the assay with ERBB3. For the same compound, the “%Inh” value in the assay with ERBB4 amounted to 0%; in the assay on ERK1 it was 0%; with ERK2 it was 12%; in the assay on ERK3, 5%; in the assay on ERK4, 0%; with ERK5, 0%. Moreover, the figures for the “%Inh” value in the assay on ERK8 and with ERN1 were 29% and 0%, respectively.

In the case of `Cc1ccc(C(=O)Nc2ccc(Nc3ccnc4cc(-c5ccccn5)ccc34)cc2O)cc1.Cl` [GW440146], the “%Inh” value came to 0% in the assay on EPHA4; 0% in the assay with EPHA5; 0% with EPHA6; 4% in the assay on EPHA7; 10% in the assay with EPHA8; 5% with EPHB1. The “%Inh” value with EPHB2 is listed as 14%; in the assay on EPHB3 it was 0%; in the assay with EPHB4 it was 0%; in the assay on EPHB6 it was 48%; in the assay with ERBB2, 38%; with ERBB3, 0%. In addition, the “%Inh” value in the assay on ERBB4 was determined as 31%; with ERK1, 5%; in the assay with ERK2 it was 0%; in the assay with ERK3, 0%; in the assay on ERK4, 10%; in the assay on ERK5, 0%. Also, the “%Inh” value in the assay on ERK8 and in the assay with ERN1 was 0% in each case.

Take `Cc1cc(N2Cc3ccccc3C2)nc(Nc2ccc(S(=O)(=O)N3CCOCC3)cc2)n1.Cl` [GSK1669917]: the “%Inh” value is reported as 0% in the assay on EPHA4; 0% in the assay on EPHA5; 0% in the assay on EPHA6; 0% with EPHA7; 7% in the assay with EPHA8; 0% with EPHB1. For the same compound, the “%Inh” value worked out at 0% with EPHB2; 0% with EPHB3; 6% in the assay on EPHB4; 10% in the assay on EPHB6; 0% in the assay on ERBB2; 0% in the assay with ERBB3. For the same compound, the “%Inh” value with ERBB4 amounted to 26%; in the assay with ERK1 it was 0%; in the assay with ERK2, 0%; in the assay on ERK3 it was 0%; in the assay with ERK4, 19%; with ERK5 it was 0%. Also, the “%Inh” value in the assay on ERK8 and in the assay with ERN1 was 0% in each case.

Take `Cn1cncc1-c1ccc2ncnc(Nc3ccc(OCc4ccccc4)cc3)c2c1` [GW320571]: the “%Inh” value is given as 13% in the assay with EPHA4; 2% with EPHA5; 19% with EPHA6; 1% in the assay with EPHA7; 12% in the assay on EPHA8; 6% in the assay on EPHB1. Further, the “%Inh” value with EPHB2 amounted to 0%; in the assay on EPHB3, 23%; in the assay with EPHB4 it was 8%; with EPHB6 it was 3%; in the assay with ERBB2, 99.4%; in the assay with ERBB3, 43%. Also, the “%Inh” value with ERBB4 is 61%; in the assay on ERK1 it was 13%; in the assay on ERK2, 10%; in the assay on ERK3, 0%; in the assay with ERK4, 0%; in the assay on ERK5 it was 0%. Also, the “%Inh” value in the assay with ERK8 was determined as 25%; with ERN1, 0%.

`O=C(Nc1n[nH]c2nc(-c3nccs3)c(Br)cc12)C1CCCC1` [SB-742609]: the “%Inh” value in the assay on EPHA4 amounted to 25%; in the assay with EPHA5, 0%; with EPHA6, 20%; in the assay on EPHA7, 10%; with EPHA8, 14%; with EPHB1, 0%. For the same compound, the “%Inh” value with EPHB2 turned out to be 0%; in the assay on EPHB3 it was 26%; with EPHB4, 10%; in the assay on EPHB6, 46%; in the assay with ERBB2 it was 0%; with ERBB3, 0%. In addition, the “%Inh” value in the assay with ERBB4 was determined as 0%; with ERK1 it was 10%; with ERK2, 2%; in the assay with ERK3 it was 0%; with ERK4 it was 100%; in the assay on ERK5 it was 0%. The “%Inh” value in the assay with ERK8 was 60%; in the assay on ERN1, 12%.

`Cn1ccc2ncnc(Oc3ccc(Nc4nc5ccccc5[nH]4)cc3)c21`: the “%Inh” value is listed as 12% with EPHA4; 0% in the assay with EPHA5; 4% with EPHA6; 0% with EPHA7; 0% in the assay with EPHA8; 0% in the assay with EPHB1. Further, the “%Inh” value in the assay with EPHB2 is listed as 0%; in the assay on EPHB3, 0%; in the assay with EPHB4, 1%; with EPHB6, 0%; with ERBB2 it was 3%; in the assay on ERBB3, 0%. The “%Inh” value in the assay with ERBB4 was 0%; in the assay on ERK1, 0%; in the assay with ERK2, 2%; with ERK3, 0%; with ERK4 it was 0%; with ERK5, 0%. Further, the “%Inh” value with ERK8 and in the assay with ERN1 was 0% each time.

Regarding `Clc1cc(Cl)cc(Nc2ccnc(Nc3cc(Cl)cc(Cl)c3)n2)c1` [GSK175726], the “%Inh” value in the assay on EPHA4 came to 8%; in the assay with EPHA5 it was 0%; in the assay on EPHA6 it was 13%; with EPHA7, 8%; with EPHA8, 17%; in the assay with EPHB1, 1%. For the same compound, the “%Inh” value is on record as 19% with EPHB2; 10% in the assay with EPHB3; 28% in the assay on EPHB4; 19% with EPHB6; 22% in the assay with ERBB2; 0% in the assay on ERBB3. Also, the “%Inh” value in the assay with ERBB4 came to 36%; in the assay on ERK1, 0%; with ERK2, 0%; in the assay with ERK3, 14%; in the assay with ERK4, 20%; with ERK5, 0%. Further, the “%Inh” value with ERK8 came out at 0%; in the assay on ERN1, 13%.

For `COc1ccccc1-c1ccc2c(NC(=O)C3CC3)n[nH]c2n1` [SB-711239], the “%Inh” value in the assay on EPHA4 is listed as 13%; in the assay with EPHA5, 0%; in the assay with EPHA6, 9%; with EPHA7 it was 4%; in the assay with EPHA8, 9%; in the assay on EPHB1 it was 0%. Moreover, the “%Inh” value with EPHB2 is 11%; in the assay with EPHB3, 15%; in the assay on EPHB4 it was 14%; in the assay with EPHB6 it was 6%; in the assay with ERBB2 it was 0%; in the assay on ERBB3, 22%. Also, the “%Inh” value stood at 23% in the assay on ERBB4; 3% with ERK1; 3% with ERK2; 0% in the assay with ERK3; 0% with ERK4; 0% with ERK5. Besides, the “%Inh” value with ERK8 and in the assay with ERN1 was 0% in each case.

Values taken from paper PMC5540273 (PLoS ONE, 2017).
